# Results reported in PubChem BioAssay AID1445 (SRMLSC, 2008).
# About 910 (0.41%) of roughly 220,000 compounds were called active.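 How the source made its calls: active means primary inhibition above the hit cutoff, then over 50% inhibition at one or more dose response concentrations (cut at about 23% in these data, passing the limit was not always enough); inconclusive means conflicting primary data, or primary hits not chosen for dose response; inactive means low primary inhibition, or under 50% at every dose.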 This excerpt belongs to a sample that is enriched for actives. Entries with a potency or affinity are not part of this list.
# Target: Aminopeptidase N (Plasmodium falciparum (isolate 3D7)) (UniProt O96935)
# Assay: malaria alanyl aminopeptidase activity blockers – biochemical, fluorogenic H-Leu-NHMec substrate, 1536-well (AID 1445);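 further: plate controls were DMSO full reaction for no effect and no enzyme background for full effect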
# Conditions: recombinant M1AAP, H-Leu-NHMec fluorogenic kinetic assay; at 30 µM, stronger effect = higher value unless noted
# Sequence of Aminopeptidase N (Plasmodium falciparum (isolate 3D7)) (O96935 whole entry, looked up): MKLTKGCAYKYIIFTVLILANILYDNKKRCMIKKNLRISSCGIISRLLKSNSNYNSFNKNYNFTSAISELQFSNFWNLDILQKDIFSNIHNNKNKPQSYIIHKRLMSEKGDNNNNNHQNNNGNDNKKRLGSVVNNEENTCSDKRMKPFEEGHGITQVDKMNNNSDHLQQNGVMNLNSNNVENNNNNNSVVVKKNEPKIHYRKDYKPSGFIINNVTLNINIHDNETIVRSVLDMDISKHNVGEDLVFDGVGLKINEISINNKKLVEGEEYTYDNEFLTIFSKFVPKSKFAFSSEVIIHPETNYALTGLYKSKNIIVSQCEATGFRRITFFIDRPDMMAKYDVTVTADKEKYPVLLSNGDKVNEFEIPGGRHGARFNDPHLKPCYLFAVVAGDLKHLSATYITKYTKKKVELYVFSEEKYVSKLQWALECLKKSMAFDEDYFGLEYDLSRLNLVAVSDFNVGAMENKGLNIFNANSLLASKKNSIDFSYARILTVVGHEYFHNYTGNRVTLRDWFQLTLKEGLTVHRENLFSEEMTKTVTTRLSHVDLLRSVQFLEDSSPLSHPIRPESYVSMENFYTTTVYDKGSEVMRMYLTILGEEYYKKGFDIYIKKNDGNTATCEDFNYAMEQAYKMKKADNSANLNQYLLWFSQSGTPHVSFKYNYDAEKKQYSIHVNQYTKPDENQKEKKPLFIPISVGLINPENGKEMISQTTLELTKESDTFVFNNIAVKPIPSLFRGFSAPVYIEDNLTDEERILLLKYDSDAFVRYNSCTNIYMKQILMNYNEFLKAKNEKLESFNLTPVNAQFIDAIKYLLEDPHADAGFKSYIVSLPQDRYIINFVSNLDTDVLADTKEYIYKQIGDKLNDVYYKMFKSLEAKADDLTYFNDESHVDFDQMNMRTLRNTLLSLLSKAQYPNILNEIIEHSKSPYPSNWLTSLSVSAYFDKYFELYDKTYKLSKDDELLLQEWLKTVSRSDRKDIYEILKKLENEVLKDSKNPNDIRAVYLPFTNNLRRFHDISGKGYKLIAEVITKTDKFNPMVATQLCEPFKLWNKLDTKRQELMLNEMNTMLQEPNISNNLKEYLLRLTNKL
row,SMILES,inhibition
1,O=[N+]([O-])c1cc2oc3c(c2c(C=NCc2ccccc2)c1O)CCCC3,-0.25% (inactive)
2,COc1ccc(C(=O)NC(=S)Nc2ccc(N3CCOCC3)c(Cl)c2)cc1[N+](=O)[O-],14.5% (inactive)
3,Cc1oc(S(=O)(=O)N(C)C)cc1C(=O)Nc1ccc(F)cc1,0.82% (inactive)
4,N#Cc1sc2nc(-c3cccs3)cc(-c3ccccc3)c2c1N,13.3% (inactive)
5,NC(=O)N/N=C/c1cn(-c2ccccc2)nc1-c1cccs1,4.92% (inactive)
6,N=c1c(C(=O)NCC2CCCO2)cc2c(=O)n3ccccc3nc2n1Cc1cccnc1 (centres undefined),20% (inactive)
7,Cc1ccc(CSC2=Nc3ccccc3C3=NC(CC(=O)NCc4ccco4)C(=O)N23)cc1 (centres undefined),25.5% (active)
8,COc1ccccc1C1CC(c2c(-c3ccccc3)c3cc(Cl)ccc3[nH]c2=O)=NN1S(C)(=O)=O (centres undefined),33.3% (inactive)
9,O=C(CN1CCCN(S(=O)(=O)c2ccc(F)cc2)CC1)Nc1ccccc1Br,7.31% (inactive)
10,Fc1ccccc1-c1nc2nc3ccccc3nc2n1CC1CCCO1 (centres undefined),14.5% (inactive)
11,CCC(C)Sc1nc2c(c(=O)n1C)SC(C)C2 (centres undefined),23.5% (active)
12,CC(=O)c1sc(NC(=O)CCCOc2ccc(Cl)cc2)nc1C,-3.27% (inactive)
13,O=S(=O)(Nc1nc2ccc(S(=O)(=O)N3CCCC3)cc2s1)c1ccc(F)cc1,17.8% (inactive)
14,Cc1ccccc1C(=O)NC1CCN(CC(=O)NCc2ccc(F)cc2)CC1,3.39% (inactive)
15,O=C(Nn1c(-c2ccccc2)nc2ccccc2c1=O)c1ccco1,15.6% (inactive)
16,CN(C)CCCNC(=S)Nc1ccc(Br)cc1,-1.23% (inactive)
17,CC1(C)CC(=O)C(C=NCCN2CCN(C(=O)c3ccc(Br)cc3)CC2)=C(O)C1,2.26% (inactive)
18,CN1C(=O)/C(=C/c2ccccc2OCc2ccc(C(=O)O)cc2)NC1=S,22.6% (inactive)
19,CC(C)COc1ccc(C(=O)OCCN2CCOCC2)cc1,0.38% (inactive)
20,Cn1cnc2c(N/N=C/c3cccs3)ncnc21,7.29% (inactive)
21,COc1cccc(S(=O)(=O)Nc2ccc(C(=O)Nc3ccncc3)cc2)c1,-3.5% (inactive)
22,O=C(Nc1ccccc1Cl)c1ccc2c(c1)N(Cc1ccc(F)cc1)C(=O)CS2=O (centres undefined),3.24% (inactive)
23,Cc1ccc(C2=NN(C(=O)CCCC(=O)O)C(c3ccco3)C2)cc1 (centres undefined),7.5% (inactive)
24,O=C(Nc1ccc2c(c1)OCCO2)c1c(F)c(F)c(F)c(F)c1F,10.6% (inactive)
25,Cn1cnnc1SC1CCCCC1NS(=O)(=O)c1ccccc1 (centres undefined),-1.9% (inactive)
26,O=C(O)CSc1nc(-c2cccs2)cc(C(F)(F)F)n1,-2.67% (inactive)
27,Cc1oc2cc([N+](=O)[O-])c(O)c([N+](=O)[O-])c2c1C(=O)c1ccc(Cl)cc1,16.5% (inactive)
28,COc1ccc(C=O)cc1OS(=O)(=O)c1ccc(NC(C)=O)cc1,4.39% (inactive)
29,O=C(CSc1nc2ccccc2nc1SCC(=O)N1CCCCC1)N1CCCCC1,42.7% (active)
